High-throughput results as filed in PubChem BioAssay.
PME-1 primary – PME-1 (human) inhibition; Q9Y570; recombinant PME-1, FP-Rh probe fluorescence polarization; inhibition, % at 5.9 µM; 320,000 tested, 0.53% active;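 active = inhibition above the campaign mean of all compounds plus 3 SD, cut at about 26% in these data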;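 note: competitive labeling of PME-1 active site by serine hydrolase directed probe; inhibitors block probe labeling so polarization falls and inhibition rises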
Target sequence (Q9Y570 whole entry, looked up): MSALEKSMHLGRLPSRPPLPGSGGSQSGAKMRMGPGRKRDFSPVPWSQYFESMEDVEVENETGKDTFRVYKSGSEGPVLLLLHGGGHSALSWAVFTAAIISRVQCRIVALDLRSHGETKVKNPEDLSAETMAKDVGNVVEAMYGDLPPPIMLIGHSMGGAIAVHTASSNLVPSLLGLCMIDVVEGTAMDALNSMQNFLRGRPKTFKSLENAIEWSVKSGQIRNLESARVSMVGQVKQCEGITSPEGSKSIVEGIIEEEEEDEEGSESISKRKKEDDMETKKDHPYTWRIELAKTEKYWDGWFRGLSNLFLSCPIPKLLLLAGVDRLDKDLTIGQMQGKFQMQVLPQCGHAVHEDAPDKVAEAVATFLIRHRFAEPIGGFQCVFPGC
LYPLA2 inh – LYPLA2 (human) inhibition in PME1 counter-screen. O95372. recombinant LYPLA2, FP-Rh probe fluorescence polarization. inhibition, % at 5.9 µM. 320,000 tested, 0.38% active;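 active = inhibition above the screen-wide mean plus 3 SD, limit set per campaign, cut at about 26% in these data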
Target sequence (O95372 whole entry, looked up): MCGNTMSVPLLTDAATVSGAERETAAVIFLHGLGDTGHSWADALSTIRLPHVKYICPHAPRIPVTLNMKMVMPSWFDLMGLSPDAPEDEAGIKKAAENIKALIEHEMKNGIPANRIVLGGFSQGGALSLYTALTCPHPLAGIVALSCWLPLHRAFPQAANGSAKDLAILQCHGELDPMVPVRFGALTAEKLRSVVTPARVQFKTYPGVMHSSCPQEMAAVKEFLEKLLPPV
LYPLA1 inh – counter-screen for PME1 inhibitors: inhibitors of human LYPLA1 | O75608 | recombinant LYPLA1, FP-Rh probe fluorescence polarization | inhibition, % at 5.9 µM | 320,000 tested, 0.16% active;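 active = inhibition above the mean of all tested compounds plus 3 SD, set per campaign, cut at about 14% in these data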;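 note: inhibitors block serine hydrolase probe labeling of LYPLA1 so polarization falls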
Fam108B counter – Fam108B inhibition, counter-screen for RBBP9 inhibitors. recombinant Fam108B, FP-Rh probe fluorescence polarization. inhibition, % at 9.51 µM. 300,000 tested, 0.33% active;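 active = inhibition above the screen mean inhibition plus 3 SD, computed separately per campaign, cut at about 18% in these data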;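 note: inhibitors lower polarization as less probe binds the enzyme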
PREPL inh – human PREPL enzyme inhibition. recombinant PREPL, fluorescence polarization activity-based probe. inhibition, % at 5.96 µM. 320,000 tested, 0.68% active. AID 2751; in the data active = inhibition above about 43%
MEX-5 binding – C. elegans MEX-5 TCR-2 RNA binding activity. Q9XUB2. MEX-5/FITC-TCR2 RNA binding, fluorescence polarization; active compounds read low. activity score (negative = inhibition of binding), % at 10 µM. 300,000 tested, 0.38% active. AID 1832;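 active = inhibition past about -25% in most replicates, and total fluorescence under double the plate's negative control median, limit read from the data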
Fam108b inh conf – Fam108b (mouse) hydrolase inhibition, confirmation assay; shares compounds with Fam108B counter; recombinant Fam108b, FP-Rh probe fluorescence polarization; AID 1978; inhibition, % at 9.51 µM; 930 tested, 44% active;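 active = inhibition above a limit from the primary screen, the mean over all compounds plus 3 SD, cut at about 19% in these data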;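 note: inhibitors free the probe so polarization falls as inhibition rises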
Fam108b ABPP HTS – inhibits mouse Fam108b in gel-based ABPP | shares compounds with Fam108B counter | recombinant Fam108b, fluorophosphonate probe | inhibition, % at 20 µM | 260 tested, 44% active | AID 588649; in the data active = inhibition above about 40%
Each line names hits and unclear results; the compound was inactive in the other large screens (follow-up assays come after a bar, where shown). An excerpt weighted towards active compounds, which were near 1.6% of everything screened.

O=C(N/N=C/c1ccc(O)c(O)c1)c1ccc(CSc2cccc3cccnc23)cc1	PME-1 primary 54, Fam108B counter 43 | Fam108b inh conf 26
Cc1cc(C(=O)Nc2ccc(F)cc2C)cs1	none
COc1ccc(OC)c2[nH]c(C(=O)N/N=C/c3ccccc3O)cc12	PME-1 primary 59.7, Fam108B counter 53.2 | Fam108b inh conf 20.8
O=C(NCCc1ccc(Cl)cc1)C1CCCN1C(=O)Nc1ccccc1 (stereo not drawn)	Fam108B counter 30.5 | Fam108b inh conf inactive
CCOC(=O)/C(=N/Nc1ccccc1)c1csc(Nc2ccccc2)n1	Fam108B counter 21.5 | Fam108b inh conf inactive
O=C(c1ccccc1)N1CCN(C(=O)c2ccc([N+](=O)[O-])cc2)CC1	none (no result: MEX-5 binding)
O=S(=O)(c1cccc(-c2csc(-c3cccnc3)n2)c1)N1CCCCC1	none
O=C(Cn1nc(Cl)nc1Cl)c1ccc([N+](=O)[O-])cc1	none
COc1cc(NC(=O)c2ccc3c(c2)OCO3)c2ncccc2c1	none
COc1cc(/C=N/NC(=O)CCn2c3ccccc3c3ccccc32)ccc1O	Fam108B counter 24.3 | Fam108b inh conf inactive
Cc1oc(-c2cccs2)nc1CN1CCN(C2CCCC2)C(CCO)C1 (stereo not drawn)	none
Cc1ccc(C(C)C)c(OCc2ccc(C(=O)N/N=C/c3ccc(O)c(O)c3)cc2)c1	PME-1 primary 38, Fam108B counter 35 (no result: MEX-5 binding) | Fam108b inh conf inactive
CCOc1ccc(NC(=O)C2CC(=O)N(CC)C(=Nc3ccc4c(c3)OCO4)S2)cc1 (stereo not drawn)	none
Cc1cccc(/C=N/NC(=O)c2cc(Br)ccc2O)n1	none
CC1=NN(c2ccc(C)cc2)C(=O)/C1=C/c1ccc(-c2cc([N+](=O)[O-])ccc2O)o1	none (no result: PME-1 primary, LYPLA2 inh, LYPLA1 inh, Fam108B counter, PREPL inh)
Cc1cc(C(=O)NNC(=O)c2ccccc2[N+](=O)[O-])c(C)o1	none (no result: Fam108B counter, MEX-5 binding)
COc1ccc(CN=Cc2[nH]c3ccc(Br)c(Cl)c3c2O)cc1	Fam108B counter 19 | Fam108b inh conf inactive
COc1cc(NC(=O)CN2C(=O)NC(C)(c3ccccc3)C2=O)c(C)cc1[N+](=O)[O-] (stereo not drawn)	none
CCOC(=O)/C(=N\Nc1ccc(OC)cc1)c1csc(Nc2ccccc2)n1	Fam108B counter 23.4 | Fam108b inh conf inactive
CCCC(=O)c1ccc(N2CCN(C(=O)c3ccccc3)CC2)c(F)c1	none
Cn1c2ccccc2c2cc(/C=N/NC(=O)c3cc(O)ccc3O)ccc21	PME-1 primary 50.3, Fam108B counter 45.6 | Fam108b inh conf 40.4
COC1=CC(=O)C(O)=C(CCCCCCCC=CCCCCCCCC2=C(O)C(=O)C=C(OC)C2=O)C1=O	none (no result: PME-1 primary, LYPLA2 inh, LYPLA1 inh, Fam108B counter, PREPL inh, MEX-5 binding) | Fam108b ABPP HTS inactive
COc1cc(NC(=O)c2cc3ccccc3cc2O)c(OC)cc1Cl	PME-1 primary 42.0, Fam108B counter 29.7 | Fam108b inh conf inactive
CCCCNC(=O)Oc1c(Br)cc2sc(=O)oc2c1Br	Fam108B counter 26 (no result: MEX-5 binding) | Fam108b inh conf inactive
CC(=O)Nc1ccc(NC2=CC(=NS(=O)(=O)c3cccs3)c3ccccc3C2=O)cc1	none (no result: PME-1 primary, LYPLA2 inh, LYPLA1 inh, Fam108B counter, PREPL inh, MEX-5 binding) | Fam108b ABPP HTS inactive
Cc1ccc(C(C)C)c(OCc2ccc(C(=O)N/N=C/c3cccc(O)c3O)cc2)c1	PME-1 primary 49, Fam108B counter 28 | Fam108b inh conf inactive
CCOC(=O)C1CCN(C(=O)CS(=O)(=O)Cc2nc(-c3ccccc3Cl)oc2C)CC1	none
Cc1ccccc1NC1=C/C(=N\S(=O)(=O)c2ccc(C(=O)O)cc2)c2ccccc2C1=O	PME-1 primary 36, LYPLA2 inh 32, Fam108B counter 54 | Fam108b inh conf 89 | Fam108b ABPP HTS inactive
Cc1nn(-c2ccccc2)c(Cl)c1C=NNc1ccc(S(=O)(=O)Nc2ccccc2C(=O)O)cc1[N+](=O)[O-]	none (no result: PME-1 primary, LYPLA2 inh, LYPLA1 inh, Fam108B counter, PREPL inh, MEX-5 binding) | Fam108b ABPP HTS inactive
NC(=S)Cc1nc(-c2ccc(Cl)cc2)cs1	none
COc1ccc(C2C3=C(CCCC3=O)NC3=C2C(=O)c2ccccc23)cc1 (stereo not drawn)	Fam108B counter 19.9 | Fam108b inh conf 26.4
COc1cc(/C=N/NC(=O)c2cc3ccccc3[nH]2)ccc1O	PME-1 primary 36.0, Fam108B counter 20.4 | Fam108b inh conf 18.7
COc1ccc(NC(=O)c2cc3c(-c4ccc(OC)c(OC)c4)nn(C)c3s2)cc1OC	Fam108B counter 46 | Fam108b inh conf inactive
Cc1cc(C)cc(NC(=O)CN2CCc3cc4c(cc3C2C)OCCCO4)c1 (stereo not drawn)	none
CCOC(=O)C1CCCN(C(=O)COC(=O)c2cc(=O)c3ccccc3o2)C1 (stereo not drawn)	none
O=C(NCCc1ccc(Cl)cc1)C1CCCN1C(=O)Nc1ccc(F)cc1 (stereo not drawn)	none
N=c1oc2cc(O)ccc2cc1C(=O)Nc1ccc(Br)cc1	Fam108B counter 33 | Fam108b inh conf 164 | Fam108b ABPP HTS 40
Cc1ccc(-n2c(O)c(/C=N/Nc3ccc(S(=O)(=O)N4CCOCC4)cc3[N+](=O)[O-])c3ccccc3c2=O)c(C)c1	PME-1 primary 34.4, Fam108B counter 32.2 | Fam108b inh conf 45.5 | Fam108b ABPP HTS 45.0
CCOC(=O)N1CCOCCOCCN(C(=O)OCC)CCOCC1	none
COc1cc(NCc2ccccc2O)c2ncccc2c1	none (no result: PME-1 primary, LYPLA2 inh, LYPLA1 inh, Fam108B counter, PREPL inh)
Cc1ccccc1NC(=O)Cn1c([N+](=O)[O-])cnc1C	none
C/C(=N\NC(=O)c1cc(O)cc(O)c1)c1ccc(NC(=O)Cc2ccccc2)cc1	Fam108B counter 26.6 | Fam108b inh conf inactive
O=C(N/N=C/c1ccccc1[N+](=O)[O-])c1ccc(COc2ccccc2-c2ccccc2)cc1	none
CCN(CC)S(=O)(=O)c1ccc(Nc2nc3ccccc3n3nnnc23)cc1	Fam108B counter 26.4 | Fam108b inh conf inactive
C=CCn1c(SCC(=O)N2CCOCC2)nc2sc(CC)cc2c1=O	none (no result: PME-1 primary, LYPLA2 inh, LYPLA1 inh, Fam108B counter, MEX-5 binding)
CCC(=O)c1ccc(N2CCN(C(=O)c3ccc(F)cc3)CC2)c(F)c1	none
COc1cccc(C2Nc3c(F)cc(Br)cc3C3C=CCC32)c1OC (stereo not drawn)	none
CCOC(=O)CSc1nnc(-c2ccc3ncccc3c2)n1C	none
Cc1cccc(NC(=O)/C(C#N)=C/c2cccc([N+](=O)[O-])c2)n1	Fam108B counter 24.9 | Fam108b inh conf 21.4
COc1cc2cc(-c3ccc(O)cc3O)nc(C)c2cc1OC	Fam108B counter 19.6 | Fam108b inh conf 20.9
CC(C)NC(=S)N/N=C/C1=CCC2CC1C2(C)C (stereo not drawn)	none
COc1ccc(CSc2nnc(C)n2N)cc1	none
Cn1ncc2c(Nc3ccc(Br)cc3)nc(Nc3ccc(Br)cc3)nc21	Fam108B counter 18.9 | Fam108b inh conf inactive
